Inconclusive results are not listed. Activity calls are given as the source filed them. Calls follow the shape of the dose curve; as a rule, active = well fitted inhibition curve with a large enough effect; inconclusive = small, poorly fitted or top-dose-only effect; inactive = no such curve, though single readings can be large or run the other way.

Experimental findings from PubChem BioAssay (NCATS) are described below.
% is scaled to controls: 0 for no effect and ±100 for the full control effect.

The nature of this assay: HTS Assay for Allosteric Antagonists of the Human D2 Dopamine Receptor: Hit Validation in HTRF (AID 624455).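 Also: stable D1 dopamine receptor cell line scored for blocking the D1 response.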 Particulars: Cells stably expressing D1 dopamine receptor, inhibition mode; series mostly up to 46.1 µM; activity, negative = inhibition: at the top concentration. The gist of the method: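 Inhibition of the D1-mediated response was measured by HTRF. Cells used were a line stably expressing the D1 dopamine receptor.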
For `N=C(N)SCCc1ccc(CCSC(=N)N)cc1`, the “activity, negative = inhibition” value was -2.1% (inactive).
For `CCCCCCCCCCCCCCCC(=O)NCC(COP(=O)([O-])OCC[N+](C)(C)C)OCC` (stereo unspecified), the “activity, negative = inhibition” value is -2.55% (inactive).
The same measure for `CN(C)CCCO[C@@H]1[C@H]2OC(C)(C)O[C@H]2O[C@@H]1[C@H](O)CO`: -2.54% (inactive); for `NC[C@H]1O[C@@H](n2cnc3c(N)ncnc32)[C@H](O)[C@@H]1O`: -6.82% (inactive).
The same measure for `O=C1O/C(=C/Br)CCC1c1cccc2ccccc12` (stereo unspecified): -0.106% (inactive).
The result for `NCCNC(=O)c1ncsc1-c1cccc(F)c1` reads -1.63% (inactive).
As to `CCOC(=O)C1=C(C)NC(C)=C(C(=O)OCC)C1c1c(F)c(F)c(F)c(F)c1F`, the “activity, negative = inhibition” value is 2.12% (inactive).
The result for `NCCCS(=O)(=O)O` reads -1.29% (inactive); that for `O=c1[nH]c2cc(C(F)(F)F)ccc2n1-c1cc(C(F)(F)F)ccc1O`, -0.649% (inactive); that for `CO/N=C(\C(=O)N[C@@H]1C(=O)N2C(C(=O)O)=C(COC(C)=O)CS[C@H]12)c1csc(N)n1`, 2.76% (inactive).
The result for `CC[C@@H](C)[C@H]1O[C@]2(CC[C@H]1C)C[C@@H]1C[C@@H](CC=C(C)[C@@H](O[C@H]3C[C@H](OC)[C@@H](O[C@H]4C[C@H](OC)[C@@H](O)[C@H](C)O4)[C@H](C)O3)[C@@H](C)C=CC=C3CO[C@@H]4[C@H](O)C(C)=C[C@@H](C(=O)O1)[C@]34O)O2` reads 1.57% (inactive).
Take `NCCCCCCCCCCN`: the “activity, negative = inhibition” value was -0.896% (inactive).
The result for `O=S(=O)(c1cccc2c(I)cccc12)N1CCCNCC1` reads -25.3% (inactive); that for `CCCCC#Cc1nc(NC)c2ncn([C@@H]3O[C@H](CO)[C@@H](O)[C@H]3O)c2n1`, -11.4% (inactive); that for `O=C(c1ccc(OCCCc2cnc[nH]2)cc1)C1CC1`, 1.01% (inactive).
The result for `O=C(c1ccc(Cl)cc1)N1CCN(c2ccc([N+](=O)[O-])c3ncccc23)CC1` reads 7.32% (inactive).
The result for `Cn1cc(C2=C(c3ccc(Cl)cc3Cl)C(=O)NC2=O)c2ccccc21` reads -1.36% (inactive); that for `Cn1c(=O)c2[nH]c(-c3ccccc3)nc2n(C)c1=O`, 3.23% (inactive); that for `CNc1ncnc2c1ncn2[C@@H]1O[C@H](CO)[C@@H](O)[C@H]1O`, 2.46% (inactive).
In the case of `CCCCCCCCCCCCCCCC(=O)OC(CC(=O)O)C[N+](C)(C)C` (stereo unspecified), the “activity, negative = inhibition” value was 5.96% (inactive).
The same measure for `c1ccc(-c2ccccn2)nc1`: -3.53% (inactive).
The result for `NO` reads 5.67% (inactive); that for `O=[N+]([O-])c1ccc(CSc2ncnc3c2ncn3[C@@H]2O[C@H](CO)[C@@H](O)[C@H]2O)cc1`, -16.6% (inactive); that for `C[C@@H](NC(=O)/C(C#N)=C/c1ccc(O)c(O)c1)c1ccccc1`, 2.92% (inactive).
The same measure for `Cc1cc2c(cc1Cl)N(C(=O)Nc1ccc(Oc3cccnc3C)nc1)CC2`: 4.33% (inactive); for `NC(=O)C(=O)O`: -2.54% (inactive).
